Reference: ChEMBL document CHEMBL3988442, “University of Dundee, Small-Polar-MMV Screening Library” (2021)

These compounds were tested against AMP-activated protein kinase, AMPK (Homo sapiens) (UniProt P54646+O43741+P54619+Q9UGJ0+Q9Y478+Q13131+Q9UGI9) (assay: AMP-dependent Kinase enzyme assay. An in vitro enzyme assay that detects ADP turnover that is directly proportional to AMPK activity. This uses naive AMPK that is activated during the assay with MK-8722). Conditions: 30 µM.
Format: functional
Design: scale not given: direction of the effect not stated beside the values
With `Nc1nccc(N2CCC(c3cc(Cc4ccccc4)n[nH]3)CC2)n1` the Percent Effect was 4.14%. Compound `Cn1ccc(C(=O)N2CCCC2c2cc(CO)[nH]n2)n1` (stereo not given) has a Percent Effect of 20.7%. Compound `O=C(Cn1cc(I)cn1)N1CCNC1=O` has a Percent Effect of 0.6%. For `CCNc1cc2c(nn1)CCN(C(=O)c1ccc(-n3cccn3)nc1)C2`, the Percent Effect was -5.94%. In the case of `Cc1ncsc1C(=O)N1CCCC1c1c(C)nn(C)c1C` (stereo not given), the Percent Effect is reported as 1.43%. With `CN1CCCCC1(C)C(=O)N1CCC(c2ccccn2)CC1` (stereo not given) the Percent Effect was -3.58%. For `COCC1(C(=O)N[C@H]2CN(c3ccnc(C)c3)C[C@@H]2C2CC2)CCC1`, the Percent Effect was -1.57%. In the case of `Cc1nc(CN(C)S(=O)(=O)c2ccc(F)cc2Br)no1`, the Percent Effect is reported as 1.76%. `CN(Cc1cc(Br)cs1)Cc1nnsc1Cl` was tested, and the Percent Effect was 15.7%. In the case of `CC(C)c1cc(C(=O)NCC2CCCN(c3ncccn3)C2)n(C)n1` (stereo not given), the Percent Effect is reported as 5.97%. Work on `CCN(C)S(=O)(=O)N1CCC(C(O)c2ccc(Cl)cc2)CC1` (stereo not given) yielded a Percent Effect of 1.46%. Compound `O=C(NCc1sc2ccccc2c1Cl)c1cc2n(n1)CCNC2` has a Percent Effect of 10.8%. With `O=C(CCOc1ccccc1F)N1CCC(O)CC1` the Percent Effect was 3.95%. `CC(C)Cc1cc(CNC(=O)c2cccc3c2NCCC3)no1` showed a Percent Effect of 1.24%. For `CC(CN1CCOC1=O)NC(=O)c1cccc(C#N)c1` (stereo not given), the Percent Effect was 11.8%. In the case of `CC(C)N(Cc1ccccn1)C(=O)CCOc1cccc(F)c1`, the Percent Effect is reported as -0.803%. For `CC(C)CN(C(=O)Nc1cccc(C(=O)N(C)C)c1)C1CC1`, the Percent Effect was 0.783%. In the case of `Cc1nc(C)c(C(C)NCc2cnc(N3CCOCC3)nc2)s1` (stereo not given), the Percent Effect is reported as 7.71%. With `CNS(=O)(=O)CC(=O)N(C1CC1)C1Cc2ccccc2C1` the Percent Effect was -3.11%. With `Cc1cc(CN(C)C(C(=O)O)c2cccc(C(F)(F)F)c2)on1` (stereo not given) the Percent Effect was 3.9%. `CCC(C)NC(=O)Nc1cccc(OCCCC#N)c1` (stereo not given) showed a Percent Effect of -4.6%. For `CC(C)(CNC(=O)c1ccco1)NC(=O)OC(C)(C)C`, the Percent Effect was -6.6%. In the case of `CN(C(=O)c1ccncc1)c1nnc(C2CCOC2)s1` (stereo not given), the Percent Effect is reported as 12.1%. With `O=C(O)[C@H]1C[C@H](C(=O)NCc2ccncc2)CN(CCC(F)(F)F)C1` the Percent Effect was -2.07%. `CCc1ccccc1OCCN(C)C(=O)CCN1CCCCO1` gave a Percent Effect of 0.981%. Compound `Cc1ccnc(C2(C)CCCN2S(=O)(=O)c2ccccc2)n1` (stereo not given) has a Percent Effect of -5.61%. Work on `CNC(=O)Cc1ccc(NC(=O)NCC(C)c2ncc(C)s2)cc1` (stereo not given) yielded a Percent Effect of -3.25%. In the case of `CCc1ncc(CN2CCOC(Cc3cccc(F)c3)C2)cn1` (stereo not given), the Percent Effect is reported as 6.71%. For `CC(=O)NCC(=O)Nc1cc(C)n(-c2ccc(Cl)cc2Cl)n1`, the Percent Effect was 3.23%. In the case of `COC(=O)c1ccc(CCn2cnc(C#N)n2)cc1`, the Percent Effect is reported as -2.56%. `COc1ccc(OC2CCN(C(=O)c3cnc(C)s3)CC2)cc1` gave a Percent Effect of -2.19%. `CN1CCN(C(=O)C2(NC(N)=O)CCCCC2)Cc2ccccc21` gave a Percent Effect of 0.804%. `CCc1nnc(Nc2cc(C)nc(C3CN(C(=O)C(C)C)CCO3)c2)s1` (stereo not given) was tested, and the Percent Effect was -1.78%. Compound `CCC(=O)Nc1cccc(OCC(=O)N[C@@H]2C[C@H]3CC[C@@H]2C3)c1` has a Percent Effect of 3.88%. For `CN(C)c1ncccc1N(C)C(=O)Cn1cc(-c2ccccc2)nn1`, the Percent Effect was -17.2%. `CC(C)n1cc(CN(Cc2ccc(F)cc2)CC2CCCO2)cn1` (stereo not given) was tested, and the Percent Effect was 5.24%. `CCOc1cccc(CN(Cc2cnn(C)c2)CC(C)C)c1O` showed a Percent Effect of -9.84%. `COc1ccc(CN2CC[C@@]3(O)CCCC[C@H]3C2)cc1C(=O)O` gave a Percent Effect of -10%. In the case of `Cc1nc[nH]c1CN1CCC(C2CCN(CCc3ccccc3)C2)CC1` (stereo not given), the Percent Effect is reported as -0.168%. In the case of `COc1ccc(N2CCC(NC(=O)c3sccc3C)CC2)cc1`, the Percent Effect is reported as -1.46%.
